{
  "source": "PubChem BioAssay AID808",
  "about": "(Columbia University Molecular Screening Center, 2007)",
  "note": "In all, about 93,000 compounds went through this assay and about 180 (0.19%) were called active. For the sample, actives were picked, then their nearest neighbours and some compounds at random. Unmarked numbers belong to inactive results.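 The calls were made as follows: active = activation above the screen mean plus 3 SD, with well images confirming the hit on visual review (cut at about 28% in these data, passing the limit was not always enough); inconclusive = activation above that limit but images do not confirm it; inactive = activation not above that limit.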",
  "data": [
    {"experiment": "enhancers of endothelial VCAM-1 upregulation by TNFa – imaging, HUVEC, TNFa stimulus, immunofluorescence, primary screen (AID 808);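 also: signal is the number of cytoplasmic VCAM-1 stained grains per positive cell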", "conditions": "HUVEC TNFa-stimulated VCAM-1 immunofluorescence, high-content imaging; at 2 µM; hits give high values; scaled per plate to unstimulated/TNFa-only wells", "values": [
      {"smiles": "Cc1ccc(S(=O)(=O)NC(=O)N2CCCC(C)(C)C2)cc1", "activation": "4.1%"},
      {"smiles": "CSc1ccc(Cl)c(C(=O)OCC(=O)N2CC(C)OC(C)C2)c1", "note": "(stereo not drawn)", "activation": "4.1%"},
      {"smiles": "O=C1c2ccccc2C(=O)c2c1cccc2N1CCN(Cc2ccccc2)CC1", "activation": "8.5%"},
      {"smiles": "COc1ccc(C(=O)OCC(=O)NCC2CCCCC2)cc1S(=O)(=O)N1CCCc2ccccc21", "activation": "-5.3%"},
      {"smiles": "CC(C)NC(=O)c1ccccc1S(=O)c1ccccc1C#N", "note": "(stereo not drawn)", "activation": "-0.6%"},
      {"smiles": "Cc1ccc(OCC(O)CN2CCN(CC(O)COc3ccc(C)cc3Cl)CC2)c(Cl)c1", "note": "(stereo not drawn)", "activation": "-1.2%"},
      {"smiles": "CC1=NN(C(C)C)C(=O)C1", "activation": "25% (active)"},
      {"smiles": "CC1(C)C/C(=C(/C#N)C(N)=O)CCO1", "activation": "3.2%"},
      {"smiles": "COc1ccc(CCN(Cc2cc3cccc(C)c3[nH]c2=O)C(=O)N2CCCC2)cc1OC", "activation": "-91.4%"},
      {"smiles": "CC(C)N1C(=O)C2C(C(=O)NC3CCCCC3)C3C=CC2(O3)C1C(=O)NC1CCCC1", "note": "(stereo not drawn)", "activation": "-10.8%"},
      {"smiles": "CCC(=O)NCCc1nc2ccccc2n1CC", "activation": "-6.7%"},
      {"smiles": "COC(=O)c1sc2ncccc2c1OCc1ccc(Cl)cc1Cl", "activation": "-10.3%"},
      {"smiles": "O=C(Cc1ccc(-n2c(=O)[nH]c3ccccc3c2=O)cc1)N1CCN(c2cccc(Cl)c2)CC1", "activation": "-1.2%"},
      {"smiles": "C/C(=N\\NC(=O)c1ccc(C)cc1)C1C(=O)c2ccccc2C1=O", "activation": "-6.4%"},
      {"smiles": "COCCNS(=O)(=O)c1cc(Br)ccc1OC", "activation": "35.9% (active)"},
      {"smiles": "O=C(c1ccc(Cl)cc1)c1ccc(OCC(O)CN2CCCCC2)cc1", "note": "(stereo not drawn)", "activation": "-0.9%"},
      {"smiles": "Cc1noc(C)c1CSCC(=O)Nc1nc2ccc(Oc3ccccc3)cc2s1", "activation": "-4.3%"},
      {"smiles": "Cc1ccc2c(Cl)c(C(=O)NCCCn3ccnc3)sc2c1", "activation": "-28.3%"},
      {"smiles": "CCC(=O)Nc1ccc(S(=O)(=O)NCC2CCCO2)cc1", "note": "(stereo not drawn)", "activation": "-5.4%"},
      {"smiles": "CCOC(=O)c1ccc(NC(=O)CS(=O)(=O)c2cn(CC)c3ccccc23)cc1", "activation": "-6.9%"},
      {"smiles": "O=C(NCCN1CCN(Cc2ccccc2)CC1)c1cc2c(=O)[nH]c3ccccc3c2s1", "activation": "2.1%"},
      {"smiles": "c1ccc(-c2cn3cccnc3n2)cc1", "activation": "-0.6%"},
      {"smiles": "Cc1[nH]c2ccccc2c1C(=O)CSCC(=O)O", "activation": "4.2%"},
      {"smiles": "Cc1ccc(OCc2nnc(NC(=O)OCC(C)C)s2)cc1", "activation": "0.2%"},
      {"smiles": "CCN(CC(=O)Nc1ccc2c(c1)OCCO2)Cc1cc(=O)oc2cc(C)c(C)cc12", "activation": "54.4% (active)"},
      {"smiles": "NC(=O)COc1ccc2c3c(c(=O)oc2c1)CCCCC3", "activation": "-35%"},
      {"smiles": "CSCCC(C(=O)NC1=NCCS1)N1C(=O)c2ccccc2C1=O", "note": "(stereo not drawn)", "activation": "5.7%"},
      {"smiles": "O=[N+]([O-])c1ccccc1/C=N/n1c(COc2ccccc2)n[nH]c1=S", "activation": "-14.7%"},
      {"smiles": "CC(=O)c1ccc(OCCN2CCOCC2)cc1", "activation": "-16.7%"},
      {"smiles": "CCOC(=O)CCP(=O)(O)C(O)(c1ccccc1)c1ccccc1", "activation": "-1.8%"},
      {"smiles": "Cc1cccc(C(=O)NCCCN2CCCC2=O)c1", "activation": "26%"},
      {"smiles": "CN(C)S(=O)(=O)c1ccc(N2CCCC2)c(C(=O)NCc2ccccc2)c1", "activation": "-5.1%"},
      {"smiles": "O=C(c1ccco1)N1CCN(CC(=O)N(C2CCCCC2)C2CCS(=O)(=O)C2)CC1", "note": "(stereo not drawn)", "activation": "-39.3%"},
      {"smiles": "CC(=O)c1cnn(-c2cc(Oc3ccc(F)cc3)ncn2)c1C", "activation": "50.8% (active)"},
      {"smiles": "O=C(CS(=O)(=O)c1cn(Cc2cccc(F)c2)c2ccccc12)N1CCCCC1", "activation": "-50.1%"},
      {"smiles": "Cc1ccc(C(=O)Nc2ccc3c(c2)OCO3)cc1S(=O)(=O)N1CCCCC1", "activation": "7.1%"},
      {"smiles": "NS(=O)(=O)c1cccnc1Nc1cccc(Cl)c1", "activation": "4.4%"},
      {"smiles": "Cc1ccc(S(=O)(=O)NCCSC(C)(C)C)cc1", "activation": "-9%"},
      {"smiles": "O=C1c2ccccc2C2=Nc3ccccc3SC(c3ccccc3F)C12", "note": "(stereo not drawn)", "activation": "-0.2%"},
      {"smiles": "COc1ccc(CC(=O)Nc2sc(Cc3ccccc3)c(C)c2C(N)=O)cc1", "activation": "8.4%"},
      {"smiles": "CC(=O)c1ccc(Oc2cc(C)nc(-n3nc(C)cc3C)n2)cc1", "activation": "-75.8%"},
      {"smiles": "CSc1nc2ccccc2cc1/C=C(\\C#N)c1ccc(Cl)cc1Cl", "activation": "-3.2%"},
      {"smiles": "COc1ccc(Cl)cc1C(=O)NCC#N", "activation": "5.7%"},
      {"smiles": "CCOC(=O)CCc1c(C)c(C#N)c2[nH]c3ccccc3n2c1=O", "activation": "0.5%"},
      {"smiles": "Cc1cccc(OCCCC(=O)Nc2ccc(S(=O)(=O)N3CCCC3)cc2)c1", "activation": "-20.4%"},
      {"smiles": "O=C(Nc1nncs1)c1ccccc1NS(=O)(=O)c1cccs1", "activation": "5.4%"},
      {"smiles": "CCCN1C(=O)C(NS(=O)(=O)c2ccc(N)cc2)(C(F)(F)F)C(C(=O)OC)=C1C", "note": "(stereo not drawn)", "activation": "1.5%"},
      {"smiles": "CC(=O)c1cccc(S(=O)(=O)N2CCC(n3nnc4cc(F)ccc43)CC2)c1", "activation": "-54.7%"},
      {"smiles": "COc1ccc(-c2nnc(SCC(=O)NC3CCCCC3)o2)cc1OC", "activation": "-87.2%"},
      {"smiles": "CCC(=O)Nc1cccc(NC(=O)c2cccnc2)c1", "activation": "-7.7%"},
      {"smiles": "CCn1c(NC(=O)c2ccccc2)c(-c2cccs2)c(=O)c2ccccc21", "activation": "-8.7%"},
      {"smiles": "COc1cc(-c2nc(-c3ccncc3)no2)cc(OC)c1OC", "activation": "1.5%"},
      {"smiles": "Cn1c2ccccc2c2c(C(=O)N3CCN(c4ccc(F)cc4)CC3)cn(C3CCCC3)c(=O)c21", "activation": "-11.3%"},
      {"smiles": "Cc1ccc(C)c(NC2=NCC(=O)N2c2ccc3c(c2)OCCO3)c1", "activation": "21.9%"},
      {"smiles": "CC(c1ccccn1)N(CCN(C)C)C(=S)Nc1ccccc1F", "note": "(stereo not drawn)", "activation": "1.7%"},
      {"smiles": "CC(=O)Nc1ccc(S(=O)(=O)N2CCN(C(=O)c3ccccc3F)CC2)cc1", "activation": "-7.6%"},
      {"smiles": "CCOC(=O)NCc1ccc2c(c1)OCO2", "activation": "-8.2%"},
      {"smiles": "COc1cc(/C=N\\NC(=O)C2C(=O)NCC2c2ccccc2)cc(OC)c1O", "note": "(stereo not drawn)", "activation": "-1.5%"},
      {"smiles": "COc1cccc(OCc2cc(/C=N/NC(=O)c3nc(Cl)c(Cl)c(N)c3Cl)ccc2OC)c1", "activation": "-6.7%"},
      {"smiles": "CSc1ccc(CCNC(=O)C2CCN(c3nnc(-n4cccc4)s3)CC2)cc1", "activation": "-2.8%"},
      {"smiles": "CCOc1ccc(NC(=O)Nc2ccc(N(C)C(C)=O)cc2)cc1", "activation": "16.6%"},
      {"smiles": "CCN(CC)CCCNC(=O)CCc1ccccc1", "activation": "4.1%"},
      {"smiles": "NC(=O)CCCC1=NS(=O)(=O)c2ccccc2N1", "activation": "2.1%"},
      {"smiles": "Cc1ccc(-c2csc(NC(=O)c3cccs3)n2)cc1", "activation": "5.6%"},
      {"smiles": "COc1ccccc1NC1=NC(c2ccc(Cl)cc2)N=C(N)N1", "note": "(stereo not drawn)", "activation": "-12.5%"},
      {"smiles": "C=CCn1c2ccccc2c2nnc(SC(CC)C(=O)Nc3nc(C)c(C(=O)OCC)s3)nc21", "note": "(stereo not drawn)", "activation": "10%"},
      {"smiles": "COc1ccc(/C=N/Nc2nc3ccccc3o2)cc1OC", "activation": "32.9% (active)"},
      {"smiles": "Cc1c(C(=O)OCC(=O)N(CCC#N)c2ccccc2)oc2c1ccc1ccccc12", "activation": "-4.9%"},
      {"smiles": "Cc1ccc(S(=O)(=O)N2CCCC2C(=O)NCc2ccco2)cc1", "note": "(stereo not drawn)", "activation": "6.4%"},
      {"smiles": "Cc1cc(Cl)c(S(=O)(=O)NCC2CCCO2)cc1OCC(N)=O", "note": "(stereo not drawn)", "activation": "25.1%"},
      {"smiles": "COC(=O)c1ccc(NC(=O)Nc2ccc(C)cc2)cc1", "activation": "-1.4%"},
      {"smiles": "CCN(CC)P(=O)(/C(Cl)=C\\Nc1c(C)n(C)n(-c2ccccc2)c1=O)N(CC)CC", "activation": "10.1%"},
      {"smiles": "CC1(C)C2CCC13CS(=O)(=O)NC3C2", "note": "(stereo not drawn)", "activation": "19.3%"},
      {"smiles": "CC1(C)OC(=O)N2CCc3ccccc3C21C", "note": "(stereo not drawn)", "activation": "0.2%"},
      {"smiles": "COc1ccc2c(c1)C=CC1(O2)N(CCO)c2ccccc2C1(C)C", "note": "(stereo not drawn)", "activation": "1.4%"},
      {"smiles": "CC1(C)Cc2cccc(OCC(N)=O)c2O1", "activation": "-5.6%"},
      {"smiles": "CCOC(=O)c1sc(NC(=S)n2cc(C)cn2)c(C(=O)OCC)c1C", "activation": "-0.6%"},
      {"smiles": "O=[N+]([O-])c1ccccc1OCCCCN1CCCCC1", "activation": "-6.6%"},
      {"smiles": "C=C(C)CNC(=S)/N=c1\\scc(C)n1CC", "activation": "-4.4%"},
      {"smiles": "CCC(=O)c1ccc(OCC(O)CN2CCN(c3cccc(C(F)(F)F)c3)CC2)cc1", "note": "(stereo not drawn)", "activation": "4.1%"},
      {"smiles": "Cc1ccc(CNC(=O)CCCNC(=O)c2ccc(Cl)cc2)n1C", "activation": "7.4%"},
      {"smiles": "C/C(=C\\C(=O)c1ccccc1)Nc1cccc(O)c1", "activation": "2.2%"},
      {"smiles": "COc1ccc(Nc2cc(=O)oc3ccccc23)cc1", "activation": "-88.9%"},
      {"smiles": "CCCN1Cc2cccc(C(=O)Nc3ccc(S(=O)(=O)N4CCCCCC4)cc3)c2C1=O", "activation": "1.5%"},
      {"smiles": "CCOc1ccccc1Nc1nnc(SCc2ccc(C(=O)OC)o2)s1", "activation": "-4.9%"},
      {"smiles": "O=C(CO/N=C/c1ccccc1O)NNC(=O)c1ccccc1Cl", "activation": "2.1%"},
      {"smiles": "Cc1ccc(-n2nc3ccc(NC(=O)/C=C/c4ccco4)cc3n2)cc1C", "activation": "-46.8%"},
      {"smiles": "CCC(C)(C)n1nnnc1C(c1cccs1)N1CCN(c2nc3ccccc3s2)CC1", "note": "(stereo not drawn)", "activation": "0.6%"},
      {"smiles": "O=c1c2ccccc2nc2n1C(CSCc1cccc(C(F)(F)F)c1)CS2", "note": "(stereo not drawn)", "activation": "-7.9%"},
      {"smiles": "Cc1n[nH]c(C)c1S(=O)(=O)N1CCCC(C(=O)NCC2COc3ccccc3O2)C1", "note": "(stereo not drawn)", "activation": "-3.9%"},
      {"smiles": "O=C(Nc1nccs1)C1CCN(S(=O)(=O)c2ccc(Cl)c(C(F)(F)F)c2)CC1", "activation": "-9.5%"},
      {"smiles": "Cc1cc(NC(=O)COc2ccc(Cl)cc2Cl)n(CCC#N)n1", "activation": "4.1%"},
      {"smiles": "CCOc1cc(-c2cc(-c3ccc(OC)cc3)nc(N)c2C#N)ccc1O", "activation": "32.6% (active)"},
      {"smiles": "Cc1nc2nc[nH]n2c(=O)c1NC(=O)c1cccc(OCC(C)C)c1", "activation": "-5.4%"},
      {"smiles": "O=C1CC(Sc2ncn[nH]2)C(=O)N1c1ccccc1", "note": "(stereo not drawn)", "activation": "4.7%"},
      {"smiles": "O=C(NCCN1CCOCC1)[C@H](Cc1ccccc1)N1C(=O)c2ccccc2C1=O", "activation": "-8.5%"},
      {"smiles": "CCc1ccc2oc(=O)cc(CN3CCCCC3C)c2c1", "note": "(stereo not drawn)", "activation": "-6.7%"},
      {"smiles": "Cc1cnc(NC(=O)CSc2nnc(-c3ccccc3)n2Cc2ccccc2)s1", "activation": "-2%"}
    ]}
  ]
}
